# Most compounds without a hit are left out; they make up all but 21% or so of the library.
# DRD3 antagonist: D3 dopamine receptor (human) antagonism; max response, negative = inhibition, %; D3R cells, DiscoveRx beta-arrestin luminescence, antagonist mode; hits give low values; P35462; hit rate 2.5% among 360,000; AID 652054; in the data active = max response below about -50%; inconclusive = no clear call, values can overlap the other calls; note: % is set by controls: 0 for no effect and ±100 for the full control effect
# Target sequence (P35462 whole entry, looked up): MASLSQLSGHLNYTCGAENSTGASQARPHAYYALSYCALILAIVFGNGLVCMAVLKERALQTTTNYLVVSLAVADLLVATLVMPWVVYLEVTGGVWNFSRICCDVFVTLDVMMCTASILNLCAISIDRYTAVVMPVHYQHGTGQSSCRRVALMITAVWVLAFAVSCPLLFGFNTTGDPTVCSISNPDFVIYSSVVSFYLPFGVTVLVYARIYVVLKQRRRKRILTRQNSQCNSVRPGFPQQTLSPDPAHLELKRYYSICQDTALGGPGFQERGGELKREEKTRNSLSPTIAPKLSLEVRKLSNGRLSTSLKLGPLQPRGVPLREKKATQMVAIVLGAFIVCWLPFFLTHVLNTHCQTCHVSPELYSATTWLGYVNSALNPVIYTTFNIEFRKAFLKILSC
#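 Cells expressing the human receptor were seeded at 1500 cells/well, incubated overnight at 37 degrees C in 5% CO2, then exposed to library compounds with dopamine controls for 90 minutes at 37 degrees C before luminescent detection.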
# IL1B secr inh: blocks inflammasome-driven IL-1 beta release. activity change, % at 57.5 µM. hit rate 4.7% among 360,000. THP-1 LPS/ATP IL-1B secretion, AlphaLISA, 16 h; hits give low values; in the data active = activity change below about -50%; inconclusive = mostly about -30% to -49%; note: % is set by controls: 0 for no effect and ±100 for the full control effect
#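 Secreted IL-1B measured by AlphaLISA bead assay after 16 h compound exposure of THP-1 cells; compounds (final up to 57.5 uM) added 1 h before LPS (250 ng/mL) and ATP (1.25 mM) stimulation; lower signal means less secretion.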
# D3 ag: activates the human D3 dopamine receptor | AID 652048 | P35462 | hit rate 0.58% among 410,000 | D3R DiscoveRx beta-arrestin cells, luminescence, 90 min | max activation, %; in the data active = max activation above about 30%; note: 0% is about no effect
#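 Agonist mode: compounds and dopamine controls were applied to plated cells for 90 min at 37 degrees C after an overnight attachment at 1500 cells/well. Luminescent read-out followed 30 - 60 minutes at room temperature with DiscoveRx detection reagent.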
# ClpP mod: qHTS Assay for Activators of ClpP; Potency, µM (series often up to 57.5 µM), without a hit: top-dose activity change, negative = active; hit rate 1.9% among 340,000; ATP-dependent Clp protease proteolytic subunit (Bacillus subtilis (strain 168)), P80244; purified B. subtilis ClpP, FRET peptide cleavage, 20 min; active = well fitted falling curve with a large enough effect; inconclusive = small, poorly fitted or top-dose-only effect; inactive = no such curve, though single readings can be large or run the other way; note: potency is the fitted concentration of half-maximal effect; the source files actives as falling curves though it sought activators and does not explain the sign; nearly all actives have a fitted effect of over 65% in size
# Target sequence (P80244 whole entry, looked up): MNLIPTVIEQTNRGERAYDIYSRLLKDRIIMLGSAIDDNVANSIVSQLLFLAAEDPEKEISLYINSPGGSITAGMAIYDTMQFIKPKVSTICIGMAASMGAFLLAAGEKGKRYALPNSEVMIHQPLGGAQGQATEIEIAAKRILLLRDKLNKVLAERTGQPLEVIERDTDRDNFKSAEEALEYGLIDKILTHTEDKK
#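 Purified B. subtilis ClpP, 10 microg/mL final in Tris/HCl pH8 with KCl, BSA, glycerol and Tween-20, cleaved an Abz/nitrotyrosine-quenched decapeptide. Fluorescence (ex 320, em 430) was read at 0 and 20 min at room temperature. Delta was normalized to 5.8 microM ADEP and DMSO/no-enzyme controls.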
# DT40 TDP1 CPT: DT40-hTDP1 cell growth loss with CPT | AID 686979 | Potency, µM (highest dose often 46.2 µM), for inactives: at the top dose activity change, negative = growth inhibition, actives largely listed as inhibitors | hit rate 12% among 420,000 | chicken DT40 Tdp1-/-;hTDP1 cells + 20 nM CPT, ATP luminescence, 48 h; note: potency is the fitted concentration of half-maximal effect; % is set by controls: 0 for no effect and ±100 for the full control effect; nearly all actives have a fitted effect of over 55% in size
#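 Cell growth measured by CellTiter-Glo luminescence after a minimum 48 h, 37 C compound exposure with 20 nM CPT in Tdp1-knockout DT40 cells stably expressing hTDP1, seeded 400/well; qHTS titration format.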
# DT40 TDP1 no CPT: qHTS for Inhibitors of human tyrosyl-DNA phosphodiesterase 1 (TDP1): qHTS in cells in absence of CPT | AID 686978, 2013 | DT40 Tdp1-/- hTDP1 cells, no CPT, ATP luminescence, 48 h | Potency, µM (highest dose often 46.2 µM), for inactives: at the top dose activity change, negative = growth inhibition, hits mostly inhibitors | hit rate 15% among 420,000; note: potency is the fitted concentration of half-maximal effect; % is set by controls: 0 for no effect and ±100 for the full control effect; nearly all actives have a fitted effect of over 55% in size
#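 Compound effects on proliferation are scored in DT40 Tdp1-/-;hTDP1 cells in the absence of CPT. ATP levels (CellTiter-Glo luminescence) are recorded after a ≥48 hr, 37 °C incubation.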
# The depositor's hits bear a star; i = inactive; u = inconclusive; x = not tested or not shown; ! = repeats disagree. Unless noted, calls come from the whole dose curve; as a rule, active = well fitted inhibition curve with a large enough effect; inconclusive = small, poorly fitted or top-dose-only effect; inactive = flat fitted curve, though single readings scatter.
SMILES,DRD3 antagonist,IL1B secr inh,D3 ag,ClpP mod,DT40 TDP1 CPT,DT40 TDP1 no CPT
CCOC(=O)c1[nH]c(C)c(C(=O)OCC(=O)NCc2ccc(OC)cc2)c1C,10.8,34.7,-2.1,-0.5%,-19.9%,3.5%
CCC(c1nnc(SCC(=O)Nc2cc(S(C)(=O)=O)ccc2Cl)n1Cc1ccccc1)N(C)C (stereo not given),14.2,10.2,-5.1,31.6µM*,-15.2%,-9.0%
Cc1ccc(/C=C/C(=O)c2ccc(N3CCOCC3)cc2)s1,-14.8,u,-5.8,x,-10.5%,u
C[N+]1(CC#CC(O)(c2ccccc2)c2ccccc2)CCCC1,10.6,-3.0,1.8,-1.2%,-19.1%,-7.2%
CCOC(=O)c1cccc(NC(=O)CN2C(=O)C3C4C=CC(C4)C3C2=O)c1 (stereo not given),10.6,-94.9*,1.6,-1.8%,2.2%,-5.0%
COc1cc(NS(=O)(=O)c2cccc3nsnc23)cc(OC)c1,-63.7*,12.9,3.2,-0.6%,-25.0%,u
O=C(Nc1c2c(nn1-c1ccc(F)cc1)CS(=O)(=O)C2)c1ccc(S(=O)(=O)N2CCOCC2)cc1,-64.6*,-11.2,-3.0,-2.5%,18.3%,-8.8%
Cc1ccc(NC(=O)Cn2c(=O)n(Cc3ccccc3)c(=O)c3c2c2cc(C)ccc2n3C)cc1,x,x,13.6,u,u,u
COc1ccc(NC(=O)Cn2c(=O)oc3cc(Cl)ccc32)c(OC)c1,9.1,10.0,1.6,0.8%,u,6.51µM*
O=S(=O)(Cc1ccccc1)N(O)c1ccccc1,4.5,-63.0*,3.1,x,20.6µM*,23.1µM*
COc1cc2[nH]c(=O)n(CCC(=O)N3CCN(Cc4ccccc4)CC3)c(=O)c2cc1OC,6.7,14.9,1.8,x,-5.7%,u
Cc1ccc(S(=O)(=O)N2CCOCC2)cc1NC(=O)COC(=O)/C=C/c1ccco1,-1.6,0.0,3.2,0.8%,-17.4%,u
COc1ccc(C(=O)/C=C2/c3ccccc3CC(C)(C)N2C)cc1OC,-13.4,0.0,-3.2,-14.8%,u,16.4µM*
COC(=O)Cn1c(=NC(=O)CCS(=O)(=O)c2ccccc2)sc2c(OC)ccc(OC)c21,5.1,-1.2,4.5,-0.6%,20.6µM*,u
O=c1[nH]c(Cc2ccccc2)nc2c1oc1ccccc12,-18.0,0.0,0.5,1.9%,6.51µM*,u
COc1ccc(CCNC(=O)C2CCC(=O)N2CCc2ccccc2)cc1OC (stereo not given),-15.4,2.6,3.3,1.1%,2.7%,0.7%
COc1ccc(C2C(C(=O)Nc3ccccc3OC)=C(C)Nc3c(C(=O)Nc4ccccc4)cnn32)c(OC)c1 (stereo not given),x,x,-20.2,u,20.6µM*,u
CC1(C)CC(=O)C=C(N2CCNCC2)C1,u,-14.5,-1.6,-2.5%,-1.1%,13.7%
COc1ccc(-c2ccc(CN3C(C(C)C)C(=O)N(Cc4cn(Cc5ccco5)nn4)CCS3(=O)=O)cc2)cc1 (stereo not given),-7.9,-0.1,-2.3,-2.5%,u,20.6µM*
COc1ccc(C(C(=O)NC(C)(C)C)N(Cc2ccc(C)cc2)C(=O)CCC(=O)Nc2cc(C)on2)cc1 (stereo not given),-23.8,-0.1,1.0,0.4%,-39.2%,u
CC(C)C1OC(CCc2ccccc2)Cc2[nH][nH]c(=O)c21 (stereo not given),-5.1,-6.7,0.6,1.4%,-23.1%,23.1µM*
CN1C=Nc2c(ncn2C2CCC(CO)O2)C1O (stereo not given),5.1,16.0,7.5,1.0%,-22.9%,-11.6%
COCc1nnc(NC(=O)c2cc(Cl)ccc2OC)s1,7.9,-11.0,7.6,-12.3%,-2.0%,-28.9%
O=C(COc1cccc2ccccc12)N1c2ccccc2CCc2ccccc21,5.4,u,3.6,u,u,18.4µM*
O=C(CCSc1nc(-c2ccco2)cc(C(F)(F)F)n1)NCc1ccccn1,-9.1,-22.2,-1.7,-2.2%,-27.8%,-20.0%
SMILES,DRD3 antagonist,IL1B secr inh,D3 ag,ClpP mod,DT40 TDP1 CPT,DT40 TDP1 no CPT
O=C(CCl)Nc1ccccc1C(=O)NCc1ccccc1,1.7,-82.9*,1.7,-2.2%,23.1µM*,u
CC1=C(C(=O)Nc2ccccc2)C(c2ccc[nH]2)n2ncnc2N1 (stereo not given),x,x,1.9,-11.1%,u,u
Nn1cc(Br)c(=O)[nH]c1=O,x,x,x,x,-3.8%,-20.7%
Cc1ccc(C)c(N2CCN(C(=O)Cn3cnc4sc(C)c(S(=O)(=O)N5CCN(c6ncccn6)CC5)c4c3=O)CC2)c1,x,x,-16.3,0.6%,18.4µM*,9.2µM*
Cc1[nH]n(-c2ccccc2)c(=O)c1C(=O)c1ccc([N+](=O)[O-])cc1,-28.8,0.0,-16.9,x,u,u
CC(=O)N1c2c(ccc3ccccc23)C(C)CC12CCCCC2 (stereo not given),-15.7,17.4,-8.2,-0.5%,u,u
CN(C)c1ncc2nc(CCc3ccccc3)c(=O)n(-c3ccccc3)c2n1,x,x,x,x,-1.0%,-7.6%
CCN1C(=NCCOC)N[C@@H](CCc2ccccc2)[C@H](C(=O)OC)[C@H]1C,-2.7,11.5,-28.5,-3.1%,-3.0%,-3.3%
CS(=O)(=O)N(Cc1ccco1)CC(O)Cn1cc(C=O)c2ccccc21 (stereo not given),-15.9,3.8,-14.5,-6.7%,u,-17.2%
CCOc1ccc2[nH]c(=O)c(CN(CC3COCCO3)C(=O)c3ccc(C)cc3)cc2c1 (stereo not given),23.8,-28.0,10.5,4.2%,u,-21.2%
O=C(Nc1ccccc1N1CCCCC1)c1ccc([N+](=O)[O-])o1,1.1,u,-0.5,-0.8%,20.6µM*,16.4µM*
O=C(C1CC2CCC1C2)N1CCN(Cc2ccc3c(c2)OCO3)CC1 (stereo not given),-56.2*,-8.5,-5.3,-2.1%,-23.3%,u
N/C(=N\OC(=O)c1ccccc1[N+](=O)[O-])c1cccnc1,1.6,33.9,6.1,4.0%,-1.7%,-5.2%
Cc1c(C(=O)NC2CCS(=O)(=O)C2)oc2ccccc12 (stereo not given),-3.7,12.4,46.8*,1.4%,-0.5%,-0.1%
Cc1ccc(NC(=O)c2cccc3c(=O)c4c([nH]c23)CCCC4)c(C)c1,x,x,2.9,0.4%,u,u
O=C(Nc1cccnc1)c1ccc([N+](=O)[O-])o1,0.0,-91.7*,-11.5,0.0%,9.2µM*,14.6µM*
COc1ccc2nc(N3CCOCC3)cc(C)c2c1,-10.5,-12.1,-2.7,12.6µM*,4.0%,4.6%
